Bioassay records as filed in PubChem.
CRFBP-R2 agonist = agonists of human CRF-binding protein/CRF-R2 receptor complex; HEK293 CRF-R2/CRF-BP, calcium dye fluorescence (FLIPR); percent of saturating CRF peptide response; activation, % at 13.2 µM; 0.46% of 350,000 active; AID 588473;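 active = activation of at least 50%, plus an integration ratio under a set limit after plate pattern correction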;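 note: plate controls were neutral control wells without compound for no effect and CRF at EC100 for full effect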
TPT1 inhibitor = C. albicans TPT1 enzyme inhibition; recombinant caTPT1, FP RNA substrate dephosphorylation; inhibition, % at 5 µM; 0.81% of 300,000 active;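 active = inhibition above the mean of all tested compounds plus 3 SD, set per screening campaign, cut at about 24% in these data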;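 note: plate controls were DMSO alone for no effect and ferristatin control at 100 nM for full effect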
IDE inh = inhibits human insulin-degrading enzyme in HEK cells; FAbetaB cleavage, fluorescence polarization; inhibition, % at 5.59 µM; 0.41% of 320,000 active; P14735;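 active = percent inhibition above the average of all tested compounds plus 3 SD, set per screening campaign, cut at about 16% in these data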;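 note: IDE supplied by intact live HEK cells; FP after avidin binding of uncleaved biotin substrate so inhibition keeps polarization high; 0% = DMSO wells and 100% = 60 µM reference IDE inhibitor Ii1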
Target sequence (P14735 whole entry, looked up): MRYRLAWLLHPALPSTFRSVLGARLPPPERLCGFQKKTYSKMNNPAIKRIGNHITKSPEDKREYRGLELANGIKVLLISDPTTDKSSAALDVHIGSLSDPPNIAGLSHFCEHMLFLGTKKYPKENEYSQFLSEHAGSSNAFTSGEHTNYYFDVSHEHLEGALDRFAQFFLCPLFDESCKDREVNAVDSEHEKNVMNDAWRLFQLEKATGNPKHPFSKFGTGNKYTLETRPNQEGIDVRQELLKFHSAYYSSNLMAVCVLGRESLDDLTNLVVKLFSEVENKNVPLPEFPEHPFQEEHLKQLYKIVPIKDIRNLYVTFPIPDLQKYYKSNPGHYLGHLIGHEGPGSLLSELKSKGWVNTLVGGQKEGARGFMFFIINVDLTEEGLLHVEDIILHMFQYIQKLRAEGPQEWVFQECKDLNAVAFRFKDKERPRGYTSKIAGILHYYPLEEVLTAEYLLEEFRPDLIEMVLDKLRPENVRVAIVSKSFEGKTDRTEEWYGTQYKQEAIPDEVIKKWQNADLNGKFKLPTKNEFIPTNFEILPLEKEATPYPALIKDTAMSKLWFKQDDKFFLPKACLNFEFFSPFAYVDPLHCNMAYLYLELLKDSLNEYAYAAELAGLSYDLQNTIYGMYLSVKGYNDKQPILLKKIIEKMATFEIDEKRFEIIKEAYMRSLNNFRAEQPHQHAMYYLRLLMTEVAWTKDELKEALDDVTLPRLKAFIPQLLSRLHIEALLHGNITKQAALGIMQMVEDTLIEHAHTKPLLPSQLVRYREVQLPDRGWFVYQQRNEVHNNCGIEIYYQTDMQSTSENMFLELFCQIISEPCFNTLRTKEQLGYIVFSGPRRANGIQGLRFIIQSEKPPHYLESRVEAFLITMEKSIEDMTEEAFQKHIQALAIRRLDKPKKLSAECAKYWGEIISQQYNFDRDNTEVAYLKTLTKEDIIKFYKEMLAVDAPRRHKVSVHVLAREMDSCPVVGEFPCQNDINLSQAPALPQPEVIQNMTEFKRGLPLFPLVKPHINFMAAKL
HNF4A DNA FP = change in binding of human HNF4 alpha to DNA | P41235 | HNF4a-FITC DNA binding, fluorescence polarization, 1 h | activity change, % at 10 µM | 0.3% of 360,000 active | AID 1224865; in the data active = activity change above about 30%, passing the limit was not always enough
IDE cell activ = IDE (human) activation, cell-based; 0.073% of 340,000 active; activation, % at 5.96 µM; HEK cells, FAbeta-B cleavage, fluorescence polarization; 0% vehicle, 100% cell-free pure enzyme wells; P14735;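 active = activation above the mean of all tested compounds plus 3 SD, set per screening campaign, cut at about 17% in these data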
* hit, by the source's call; / = no result given; ! = not confirmed by another sample. Rows were chosen to be rich in hits. Some 1.4% of all compounds tested hit in one or more screens of this group.

SMILES | CRFBP-R2 agonist | TPT1 inhibitor | IDE inh | HNF4A DNA FP | IDE cell activ
CSc1ccc(C2CC(=O)Nc3c2c(=O)n(C)c(=O)n3C)cc1 (configuration not stated) | 9 | -4 | -3 | -5 | 4
CC(C)(C)C(=O)NC(=S)NNC(=O)c1ccc(-c2ccccc2)cc1 | 163* | 1 | 2 | 3 | 4
CCn1cc(CNC(=O)/C=C/c2cnn(C)c2)c(C)n1 | 13 | -1 | -2 | 45* | 4
COc1ccc(CCNC(=O)CSc2ccc(-c3ccccc3)nn2)cc1OC | -2 | 4 | 4 | -2 | 6
CC(=NNC(=O)c1ccncc1)c1ccc2ccccc2c1O | 297* | / | / | 143 | -102
Cc1ccccc1CN1C(=O)CSCC1(C)C(=O)Nc1ccc2c(c1)OCCO2 (configuration not stated) | / | / | / | 0 | /
COc1ccc(C(C(=O)Nc2ccc(F)cc2)N2CCN(c3cccc(C(F)(F)F)n3)CC2)cc1 (configuration not stated) | / | / | / | -2 | /
COc1ccccc1CNC(=O)CN1C(=O)NC2(CCCc3ccccc32)C1=O (configuration not stated) | -1 | / | 3 | -4 | 2
Cc1occc1C(=O)Nc1nnc(C(F)(F)F)s1 | 28 | 2 | 4 | 2 | 8
CC(C)C[C@@H]1Cc2[nH]c(=S)[nH]c(=O)c2[C@H](C)O1 | / | / | / | 2 | /
COC(=O)c1ccccc1Nc1ccnc(Cl)n1 | -1 | -2 | 2 | -1 | 0
CN1CCN(c2ccc(C(=O)NC3CCCCC3)cc2[N+](=O)[O-])CC1 | -1 | -2 | 0 | -1 | 1
CC(=O)Nc1ccc(S(=O)(=O)NCCc2ccccn2)cc1 | 2 | 0 | 1 | 2 | 18*
CNC[C@H](CC1CCCCC1)NC[C@H](Cc1ccccc1)NCCC12CC3CC(CC(C3)C1)C2 | 29 | 3 | 1 | 10 | 35*
CCOC(=O)c1c(-c2cc(OC)c(OC)c(OC)c2)csc1NC(=O)c1ccccc1 | 0 | / | / | 4 | /
Cc1cccc(-c2c3c(=O)n(C)c(=O)n(C)c3cn2CCO)c1 | 0 | -5 | -2 | 2 | -1
O=[N+]([O-])c1cc(/C=N/N/C(=N/c2ccccn2)c2ccccn2)ccc1O | 66* | -2 | 2 | 2 | 4
Cc1cccc(-c2cnc3cccnn23)c1 | / | / | / | 0 | /
COc1ccc(C(=O)O)cc1NC(=S)NC(=O)C(c1ccccc1)c1ccccc1 | -3 | 1 | 5 | 1 | 0
Cc1ccc(NS(=O)(=O)c2ccc(C(=O)N3CCCC(C(F)(F)F)C3)cc2)cc1 (configuration not stated) | 71* | -4 | 13 | -3 | 1
CCc1ccccc1N=Cc1c(C)c(C#N)c2[nH]c3ccccc3n2c1=O | 165* | / | / | -45 | -3
C#CCOCCOCCOCCNc1nc(N2CCN(C(=O)[C@H](CCCCN)n3cc([C@@H](N)C(C)CC)nn3)CC2)nc(N2CCN(C(=O)[C@H](Cc3cc4ccccc4[nH]3)n3cc([C@@H](N)C(C)CC)nn3)CC2)n1 (some centres not stated) | 1 | / | 5 | 49* | 3
CNC(=O)c1ccc(-c2sc3nc(N4CCOCC4)c4c(c3c2N)CC(C)(C)OC4)o1 | 1 | 0 | 3 | 2 | 4
CCOc1ccc(Br)cc1C1=CC(=O)C[C@H](c2ccc(OC)cc2)C1 | 163* | / | 2 | 4 | 5
O=c1[nH]c(=O)n(-c2ccccc2)c2c1C(C(F)(F)F)(C(F)(F)F)N=C(CCC1CCCCC1)N2 | 109* | 2 | 0 | -1 | -2
SMILES | CRFBP-R2 agonist | TPT1 inhibitor | IDE inh | HNF4A DNA FP | IDE cell activ
CCCCC(=O)c1c(O)c2ccccc2oc1=O | 0 | -3 | 8 | -1 | 5
Cc1cc(=O)c2ccccc2n1Cc1ccccc1 | 4 | -2 | 5 | 0 | -3
COc1ccccc1NS(=O)(=O)c1ccc(C(=O)N2CCCC(C(F)(F)F)C2)cc1 (configuration not stated) | 11 | / | -3 | -3 | 1
COc1ccc(NS(=O)(=O)c2ccc(C(=O)N3CCC(C)CC3)cc2)cc1 | 65* | / | 0 | 2 | 0
Cn1c(N)c(C(=O)COC(=O)/C=C/c2ccc(S(=O)(=O)N3CCOCC3)cc2)c(=O)n(C)c1=O | -1 | -3 | 4 | 0 | -2
Cc1ccc(SCC(=O)Nc2cc([N+](=O)[O-])ccc2O)cc1 | 80* | -9 | -2 | -2 | 2
O=c1c2ccccc2sc2ccc(NCCCN3CCOCC3)cc12 | 102* | 10 | 5 | 8 | -12
CC(=O)c1cccc(NC(=O)CSc2nc(=O)n(CCN3CCOCC3)c3c2CCCC3)c1 | -4 | 5 | 9 | 3 | -2
CCC1(c2ccc(F)cc2)NC(=O)N(CC(=O)N2CCc3ccccc32)C1=O (configuration not stated) | 53* | / | 0 | 3 | -1
N#CC1=C(N)SC(N)=C(C#N)C1c1ccoc1 | / | 32* | 15 | / | /
O=[N+]([O-])c1ccc(P(=O)(Cc2ccccc2)c2ccccc2O)cc1 (configuration not stated) | -1 | -2 | -1 | 3 | 1
Fc1ccc(-c2cc(C(F)(F)C(F)F)[nH]n2)cc1 | 78* | -1 | 0 | -7 | /
CC1=CC(Cc2ccccc2)N(C)C(C(N)=O)C1 (configuration not stated) | / | / | / | -1 | /
CCNc1ccc2noc3c2c1C(=O)c1ccccc1-3 | 192* | -37 | -6 | -89 | 17
COc1cc(Cl)c(C)cc1NC(=O)CSc1ccc(NC(C)=O)cc1 | 0 | 4 | 18* | 1 | -9
Cc1ccc(O)c(NS(=O)(=O)c2cccc3nsnc23)c1 | -1 | -3 | -2 | 79* | 7
Cc1ccc2[nH]c(C(=O)N/N=C/c3ccccc3C(=O)O)c(-c3ccccc3)c2c1 | 72* | 0 | -2 | -3 | 8
COc1ccc(N(CC(=O)N2CCN(c3ccccc3)CC2)S(=O)(=O)c2ccccc2)cc1 | 0 | / | / | 3 | /
O=C(NC1CCN(C(=S)NCc2ccco2)CC1)NC12CC3CC(CC(C3)C1)C2 | -5 | 1 | -2 | 43* | 3
CC(C)(C)C(=O)c1sc2nc(-c3cccs3)cc(C(F)(F)F)c2c1N | 83* | 7 | -2 | -90 | 3
